Shown are actives, neighbours in structure and some others; about 4.3% of the full set was active somewhere.
DRD3 agonist: qHTS of D3 Dopamine Receptor Agonist: qHTS. D(3) dopamine receptor (Homo sapiens), P35462. D3R DiscoveRx beta-arrestin cells, luminescence, 90 min. max activation, %. actives 0.58% (n = 410,000). AID 652048, 2013; in the data active = max activation above about 30%
Target sequence (P35462 whole entry, looked up): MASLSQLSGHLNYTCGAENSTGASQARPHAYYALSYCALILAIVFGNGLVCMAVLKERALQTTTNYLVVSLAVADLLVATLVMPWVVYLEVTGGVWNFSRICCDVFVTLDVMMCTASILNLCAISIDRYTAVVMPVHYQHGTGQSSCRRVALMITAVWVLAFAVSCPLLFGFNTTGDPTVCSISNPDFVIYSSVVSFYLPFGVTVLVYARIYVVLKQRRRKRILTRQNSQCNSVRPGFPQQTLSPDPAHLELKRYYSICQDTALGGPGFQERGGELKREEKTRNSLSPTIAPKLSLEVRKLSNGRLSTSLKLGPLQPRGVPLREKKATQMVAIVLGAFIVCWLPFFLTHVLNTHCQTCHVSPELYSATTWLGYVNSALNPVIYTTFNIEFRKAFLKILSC
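Cells at 1500/well, incubated overnight, then treated with pinned compounds (dopamine as control) for 90 min at 37 degrees C. DiscoveRx reagent added for 30 - 60 minutes at room temperature; luminescence read.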
DRD3 antagonist: qHTS of D3 Dopamine Receptor Antagonist: qHTS; D(3) dopamine receptor (Homo sapiens), P35462; D3R cells, DiscoveRx beta-arrestin luminescence, antagonist mode; active compounds read low; max response, negative = inhibition, %; actives 2.5% (n = 360,000); in the data active = max response below about -50%; inconclusive = no clear call, values can overlap the other calls
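Cells expressing the human receptor were seeded at 1500 cells/well, incubated overnight at 37 degrees C in 5% CO2, then exposed to library compounds with dopamine controls for 90 minutes at 37 degrees C before luminescent detection.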
GLP1R inv ag: qHTS of GLP-1 Receptor Inverse Agonists (Inhibition Mode); Glucagon-like peptide 1 receptor (Homo sapiens), P43220; actives 1.6% (n = 410,000); AID 624417, 2012; HEK293 GLP-1R CRE-luciferase, luminescence, 24 h; GLP-1R form is constitutively active; Potency, µM (doses to about 38.3 µM), usual class: inhibitors; note: nearly all actives have a fitted effect of over 55% in size
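HEK293 cells stably co-expressing constitutively active GLP-1R and a cAMP-responsive luciferase reporter were seeded in DMEM with 10% Nu serum, given compounds after 12 h, and incubated 24 h at 37 deg C. Luminescence was then read.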
GLP-1R agonist: qHTS of GLP-1 Receptor Agonists. HEK293 GLP-1R CRE-luciferase, luminescence, 4-6 h; cells express a hypersensitive GLP-1R form. Potency, µM (doses to about 45.6 µM), hits mostly activators. actives 0.007% (n = 380,000). Glucagon-like peptide 1 receptor (Homo sapiens), P43220. AID 624172, 2012
Of the large screens only hits and unclear results are named; the others gave an inactive call. Unless noted, calls come from the whole dose curve; as a rule, active = well fitted curve in the direction sought with a large enough effect; inconclusive = small, poorly fitted or top-dose-only effect, or another doubt; inactive = no such curve, though single readings can be large; an effect the other way counts as inactive or inconclusive.

COc1ccc(CNc2nc(NCc3ccc(OC)c(OC)c3)n(C(=O)c3cccs3)n2)cc1OC	DRD3 agonist 45.4
COC(c1ccccc1)c1nnc(CCC(=O)N2CCCCCCC2)o1 (centres undefined)	GLP1R inv ag inconclusive
Cc1noc(C)c1C(=O)N1CCC1(C)C(=O)NS(=O)(=O)c1cccc(Cl)c1 (centres undefined)	DRD3 agonist 30
Cc1ccnc(NC(=S)NC(=O)/C=C/c2ccco2)c1	DRD3 antagonist -51, GLP1R inv ag inconclusive
CCc1c(C)sc2c1CCN(C(=O)Nc1cc(C)ccc1C)C2c1ccc(OC)cc1 (centres undefined)	GLP1R inv ag inconclusive (no result: DRD3 antagonist, GLP-1R agonist)
COc1ccc(-c2nc3ccccc3n2Cc2ccc(Cl)cc2)cc1	GLP1R inv ag 10µM (no result: DRD3 antagonist, GLP-1R agonist)
O=C(c1ccc(Cl)c(Cl)c1)N(Cc1ccco1)c1ccc(O)cc1	DRD3 antagonist inconclusive, GLP1R inv ag 11µM
CCOc1cccc(NC(=O)C2CC(=O)N(C)C(=Nc3cccc(OC)c3)S2)c1 (centres undefined)	GLP1R inv ag inconclusive (no result: DRD3 antagonist, GLP-1R agonist)
Cc1ccc(CC(NC(=O)c2ccc(C)cc2)C(=O)O)cc1 (centres undefined)	none
CC(=O)Nc1ccc(OCc2cn(CC(=O)c3ccc(O)cc3)nn2)cc1	DRD3 antagonist -114
C/C(=N\NC(=O)c1n[nH]c2c1CCC2)c1ccco1	GLP1R inv ag 1.8µM
CCN(CC)c1ccc(/C=N/N(c2ccccc2)c2ccccc2)c(O)c1	GLP1R inv ag 6.31µM
CSc1ccc(NC(=O)NCCCN2CCC(Cc3ccccc3)CC2)cc1	DRD3 antagonist inconclusive, GLP1R inv ag 7.94µM
CCN1/C(=C\C=C2\C(=O)N(C)C(=S)N2C)Sc2ccccc21	none
CCOC(=O)c1c(-c2ccc(C)o2)csc1NC(=O)CN1CCN(CC)CC1	DRD3 antagonist -105.7
O=c1[nH]c(=S)[nH]c2nc(-c3ccccc3)cnc12	none
Cc1cc(NC(=O)CCCS(=O)(=O)c2nc(-c3cccs3)cc(C(F)(F)F)n2)no1	DRD3 antagonist -106, GLP1R inv ag inconclusive
COc1ccc(S(=O)(=O)N(Cc2nc(-c3ccccc3)no2)C2CCCCC2)cc1	GLP1R inv ag inconclusive (no result: DRD3 antagonist, GLP-1R agonist)
COc1ccc(Br)cc1CNc1ccc(O)cc1	DRD3 antagonist -66
CCCn1c(CCNc2nc(-c3cccc(Br)c3)cs2)nc2ccccc21	DRD3 agonist 33.1
CC1CCc2nn(CC(=O)NCCCN3CCCC3=O)cc2C1 (centres undefined)	none
Cn1cc(C(=O)[C@@H]2CCc3nc[nH]c3C2)c2ccccc21	none (no result: DRD3 antagonist, GLP1R inv ag, GLP-1R agonist)
CC(C)(C)Cc1c(-c2ccc(Cl)cc2)nc2c(Cl)cc(C(F)(F)F)cn12	DRD3 agonist 37
Cc1ccc(CNCc2c(C(=O)O)n(Cc3ccc(C)cc3)c3cc(C)ccc23)cc1	GLP1R inv ag inconclusive (no result: DRD3 antagonist)
Cc1ccc(S(=O)(=O)N(C)C)cc1NC(=O)Nc1ccccc1F	none
Cc1cnc(CN2CCc3c([nH]c4ccccc34)C2CC(C)C)[nH]1 (centres undefined)	DRD3 antagonist inconclusive, GLP1R inv ag inconclusive
COc1ccccc1N(C(=O)CCl)c1cn(C(C)=O)c2ccccc12	GLP1R inv ag 3.16µM
Cc1cccc(/C=N/NC(=O)c2ccccc2OCc2cccc(Br)c2)n1	GLP1R inv ag 11µM
COc1cc(/C=C(\C#N)c2nc3ccc(C)cc3[nH]2)c([N+](=O)[O-])cc1OC	DRD3 antagonist -52.2
Cn1cnc(S(=O)(=O)N2CCCC(C(=O)NCc3ccccc3)C2)c1 (centres undefined)	none (no result: DRD3 antagonist, GLP-1R agonist)
COc1ccc(/C=C/c2nc3ccccc3c(=O)n2-c2cccc(C(F)(F)F)c2)cc1	GLP1R inv ag inconclusive (no result: DRD3 antagonist, GLP-1R agonist)
C=CCn1c(SCC(=O)Nc2c(C)n(C)n(-c3ccccc3)c2=O)nc2sc(C)c(-c3ccccc3)c2c1=O	GLP1R inv ag 3.16µM
O=C(O)c1cc(NS(=O)(=O)c2ccc3ccccc3c2)ccc1O	DRD3 antagonist -108
COC(=O)c1c(NC(=O)c2ccc(Br)s2)sc2c1CCC2	DRD3 agonist 30
COc1cccc(N/C(SCc2ccccc2C)=C(/C#N)C(=O)NCc2cccs2)c1	GLP1R inv ag 7.1µM
CC(=O)OCCCNc1cc(Sc2nc3ccccc3s2)c2nonc2c1[N+](=O)[O-]	DRD3 antagonist -78
CCOC(=O)N1CCC(NCCNC(=O)c2cccs2)CC1	DRD3 antagonist -77
Cc1ccc2ccc(C(Nc3ccccn3)c3ccccc3)c(O)c2n1 (centres undefined)	DRD3 antagonist -59.4, GLP1R inv ag inconclusive
COc1ccc(NS(=O)(=O)c2cc(NC(=O)c3ccc(=O)[nH]n3)ccc2C)cc1	GLP1R inv ag inconclusive
CCn1c(SC)nc2cc(S(=O)(=O)N3CCCCC3)ccc21	none
CN(C)CCCNc1oc(-c2ccc(Cl)cc2)nc1S(=O)(=O)c1ccccc1	DRD3 antagonist -73
COc1ccccc1NC(=O)CSc1nnc(NC(=O)NC2CCCCC2)s1	none (no result: DRD3 antagonist, GLP-1R agonist)
COc1ccc(CCC(C)Nc2ccccc2F)cc1 (centres undefined)	none
C/C(=N\NC(=S)NCCc1ccccc1)c1cccc(Br)c1	none
CCc1ccc(S(=O)(=O)c2cn(CC(=O)Nc3ccc(C)cc3)c3ccccc3c2=O)cc1	none (no result: DRD3 antagonist)
O=C(Nc1ccc(-c2nc3c(ccc4ccccc43)o2)cc1)c1ccco1	DRD3 agonist 46
CCOc1ccc(NS(=O)(=O)c2ccc3[nH]cc(C(=O)NCC4CCCO4)c(=O)c3c2)cc1 (centres undefined)	DRD3 antagonist -55
CC(NCC(=O)Nc1ccccc1C(=O)NC1CC1)c1cccc(C(F)(F)F)c1 (centres undefined)	GLP1R inv ag 13µM
COCc1c(C(=O)N2CCN(Cc3c(F)cccc3Cl)CC2)oc2ccccc12	GLP1R inv ag 10µM
CCC(C)c1ccc(NC(=S)Nc2ccc(OC)c(OC)c2)cc1 (centres undefined)	DRD3 antagonist inconclusive, GLP1R inv ag inconclusive
CCSc1nc2ccccc2c(OCc2ccc(Cl)cc2)c1C(=O)OC	GLP1R inv ag 22.4µM (no result: DRD3 antagonist, GLP-1R agonist)
O=C(O)CCS(=O)(=O)c1nc(-c2cccs2)cc(C(F)(F)F)n1	none
Clc1ccc(Cl)c(OCCCCNCc2ccccc2)c1	DRD3 antagonist -69, GLP1R inv ag inconclusive
COc1ccc(NC2=Nc3ccccc3N[C@@]23C[C@H]2CCCC(=O)N4CC[C@@H](C3)[C@@H]24)cc1	DRD3 antagonist -68.1
COCCCNC(=O)CCCn1c(SCC(=O)c2ccc(Br)cc2)nc2c(sc3ccccc32)c1=O	none (no result: DRD3 antagonist, GLP-1R agonist)

Screening data as filed in PubChem.
